Inconclusive results are not listed. Calls of active or inactive are those of the source. Unless noted, calls follow the shape of the dose curve; as a rule, active = well fitted cell-killing curve with a large enough effect; inconclusive = small, poorly fitted or top-dose-only effect; inactive = flat fitted curve, though single readings scatter.
What was measured:
[1] = Cell Viability - LYMP2-025 (AID 976); settings: LYMP2-025 lymphoblastoid cell viability; series mostly up to 92.2 µM
Method in brief: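 Human lymphoblastoid LYMP2-025 cells (2500/well) were pre-incubated 5 hr at 37 C, then treated with compounds for 24 hr at 37 C in complete medium. Viability was read as intracellular ATP by CellTiter-Glo luminescence; AC50 from Hill fits.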

[2] = Cell Viability - LYMP2-002 (AID 977); settings: LYMP2-002 lymphoblastoid cell viability, qHTS; series mostly up to 92.2 µM
Method in brief: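 Luminescent ATP readout (CellTiter-Glo, 30 min room temperature) after 24 h compound exposure at 37 C of a human lymphoblastoid line, 2500 cells/well. AC50 values derived by standard Hill fitting of qHTS concentration-response data.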

[3] = Cell Viability - LYMP2-006 (AID 978); settings: LYMP2-006 lymphoblastoid cell viability, qHTS; series mostly up to 92.2 µM; also: nearly all actives have a fitted effect of over 60% in size
Method in brief: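 Concentration-dependent loss of intracellular ATP in a human lymphoblastoid line after 24 hr treatment at 37 C was measured by CellTiter-Glo luminescence, with AC50 values obtained from standard Hill-equation modelling.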

[4] = Cell Viability - LYMP2-007 (AID 979); settings: LYMP2-007 lymphoblastoid cell viability; series mostly up to 92.2 µM;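 also: cells exposed to compound for 24 h before reading; nearly all actives have a fitted effect of over 60% in size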
Method in brief: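 Human lymphoblastoid cells (2500/well) were plated in complete medium, incubated 5 hr at 37 C, then exposed to compounds for 24 hr at 37 C. Intracellular ATP was read by CellTiter-Glo luminescence after 30 min at room temperature; AC50 from Hill fits.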

[5] = Cell Viability - LYMP2-008 (AID 980); settings: LYMP2-008 lymphoblastoid cell viability, qHTS; series mostly up to 92.2 µM; also: nearly all actives have a fitted effect of over 60% in size
Method in brief: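 Human lymphoblastoid cells (2500/well) were plated, held 5 hr at 37 C, then exposed to compounds for 24 hr at 37 C in complete medium. Intracellular ATP was read by CellTiter-Glo luminescence; AC50 from Hill-fitted concentration-response.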

[6] = Cell Viability - LYMP2-010 (AID 981); settings: LYMP2-010 lymphoblastoid cell viability, qHTS; series mostly up to 92.2 µM; also: nearly all actives have a fitted effect of over 55% in size
Method in brief: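 Human lymphoblastoid LYMP2-010 cells (2500/well) were preincubated 5 hr at 37 C, then exposed to compounds for 24 hr at 37 C in complete medium. Intracellular ATP was measured by CellTiter-Glo luminescence after 30 min at room temperature; AC50 from Hill-fitted concentration-response.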

[7] = Cell Viability - LYMP2-014 (AID 983); settings: LYMP2-014 lymphoblastoid cells, viability qHTS; series mostly up to 92.2 µM; also: nearly all actives have a fitted effect of over 50% in size
Method in brief: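 Human lymphoblastoid cells (2500/well) were pre-incubated 5 hr at 37 C, then exposed to compounds in complete medium for 24 hr at 37 C. Intracellular ATP was read by CellTiter-Glo luminescence after 30 min at room temperature; AC50 from Hill fits.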

[8] = Cell Viability - LYMP2-016 (AID 984); settings: LYMP2-016 lymphoblastoid cell viability, qHTS; series mostly up to 92.2 µM; also: nearly all actives have a fitted effect of over 55% in size
Method in brief: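 Acute toxicity in a Coriell human lymphoblastoid line is scored as loss of intracellular ATP over 24 h of treatment in complete medium. CellTiter-Glo signal is fitted across concentrations with the Hill equation to give AC50.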

[9] = Cell Viability - LYMP2-018 (AID 985); settings: LYMP2-018 lymphoblastoid cells, viability (qHTS); series mostly up to 92.2 µM;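 also: compound exposure lasted 24 hr at 37 °C; nearly all actives have a fitted effect of over 50% in size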
Method in brief: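 Human lymphoblastoid cells (2500/well) were pre-incubated 5 hr at 37 C, then exposed to compounds for 24 hr at 37 C in complete medium. Viability was read as intracellular ATP by CellTiter-Glo luminescence; AC50 values came from Hill-equation fits.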

[10] = Cell Viability - LYMP2-020 (AID 986); settings: series mostly up to 92.2 µM; also: nearly all actives have a fitted effect of over 55% in size
Method in brief: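 Human lymphoblastoid cells, 2500/well, were pre-incubated 5 hr at 37 C, then exposed to compounds for 24 hr at 37 C in complete medium. Intracellular ATP was read by CellTiter-Glo luminescence, and AC50 was derived by Hill fitting of concentration-response data.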

[11] = Cell Viability - LYMP2-022 (AID 987); settings: LYMP2-022 lymphoblastoid cell viability; series mostly up to 92.2 µM; also: nearly all actives have a fitted effect of over 55% in size
Method in brief: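 Human lymphoblastoid cells, 2500/well, preincubated 5 hr at 37 C, then exposed to compounds over a concentration range for 24 hr at 37 C in complete medium. Viability read as intracellular ATP by CellTiter-Glo luminescence after 30 min at room temperature; AC50 from Hill fits.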

[12] = Cell Viability - LYMP2-024 (AID 988); settings: LYMP2-024 lymphoblastoid cell viability; series mostly up to 92.2 µM; also: nearly all actives have a fitted effect of over 60% in size
Method in brief: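 Human lymphoblastoid cells (2500/well) in complete medium were preincubated 5 hr at 37 C, then exposed to compounds for 24 hr at 37 C. Intracellular ATP was read by CellTiter-Glo luminescence; AC50 from Hill-equation fits of concentration-response data.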

[13] = Cell Viability - LYMP2-026 (AID 989); settings: LYMP2-026 lymphoblastoid cell viability, qHTS; series mostly up to 92.2 µM; also: nearly all actives have a fitted effect of over 50% in size
Method in brief: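 Human lymphoblastoid cells (2500/well) in complete medium were preincubated 5 hr at 37 C, then exposed to compounds for 24 hr at 37 C. Cellular ATP was read by CellTiter-Glo luminescence; AC50 from Hill-equation fits of concentration-response data.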

[14] = Cell Viability - LYMP1-002 - Assay at 24 hr (AID 993); settings: LYMP1-002 lymphoblastoid cells viability; series mostly up to 92.2 µM
Method in brief: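 Human lymphoblastoid LYMP1-002 cells, 2500/well in complete medium, were treated with compounds for 24 h at 37 C; intracellular ATP was read by CellTiter-Glo luminescence. AC50 values came from Hill-equation fits of qHTS concentration-response data.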

[15] = Cell Viability - LYMP1-002 - Assay at 40 hr (AID 994); settings: LYMP1-002 lymphoblastoid cell viability; series mostly up to 92.2 µM; also: nearly all actives have a fitted effect of over 60% in size
Method in brief: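 Human lymphoblastoid cells, 2500/well in complete medium, were preincubated 5 hr at 37 C, then exposed to compounds for 40 hr at 37 C. Intracellular ATP was read by CellTiter-Glo luminescence after 30 min at room temperature; AC50 from Hill-equation fits.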

[16] = qHTS Assay for Identification of Small Molecule Inducers of Hypoxia Response (AID 2120; active = well fitted curve in the direction sought with a large enough effect in the signal ratio, with a control signal flat, not every such curve was filed as active; the % refers to the signal ratio); settings: hypoxia response reporter cells, beta-lactamase ratio readout; series mostly up to 104 µM
Method in brief: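 HRE-beta-lactamase reporter in CellSensor HRE-bla ME-180 cells, 2500 cells/well in Opti-MEM with 0.5% dialyzed FBS; compounds tested as titration series, 17 h at 37 degrees C. CCF4 substrate 2.5 h at room temperature; AC50 from 460/530 nm ratio.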

[17] = Cell Viability - LYMP2-012 (AID 982); settings: LYMP2-012 lymphoblastoid cell viability qHTS; series mostly up to 92.2 µM

Measured: Potency

NC=O
not listed: [17]
inactive: all other assays above

CC1CCCO1 (stereo not drawn)
not listed: [14]
inactive: all other assays above

O=[N+]([O-])c1ccc(NCCO)c(OCCO)c1
not listed: [17]
inactive: all other assays above

c1ccc(Nc2ccccc2)cc1
not listed: [7] | [14] | [17]
inactive: all other assays above

CSc1ccc(C=O)cc1
not listed: [7] | [9] | [17]
inactive: all other assays above

CCOC(=O)C(C)C(C)=O (stereo not drawn)
not listed: [7]
inactive: all other assays above

O=C(O)c1ccccc1Cl
not listed: [8]
inactive: all other assays above

O=C(O)CNC(=O)c1ccc([N+](=O)[O-])cc1
not listed: [7]
inactive: all other assays above

Cc1ccc([N+](=O)[O-])c(N)c1
not listed: [13]
inactive: all other assays above

COc1ccccc1[N+](=O)[O-]
inactive: all assays above

CC/C(C)=N/O
not listed: [17]
inactive: all other assays above

CSCCC=O
not listed: [7]
inactive: all other assays above

Nc1c(Cl)cc(Cl)cc1Cl
not listed: [9] | [13]
inactive: all other assays above

Cc1c(N)cccc1N
not listed: [8]
inactive: all other assays above

Clc1ccccn1
not listed: [13]
inactive: all other assays above

C=Cc1ccccn1
not listed: [14]
inactive: all other assays above

CCCCOCCOCCOCCCC
not listed: [8] | [13] | [14]
inactive: all other assays above

O=Cc1cccc(Br)c1
not listed: [9]
inactive: all other assays above

C[C@@H]1O[C@@H](O[C@@H]2[C@@H](O)[C@H](OCCc3ccc(O)c(O)c3)O[C@H](CO[C@@H]3O[C@H](CO)[C@@H](O)[C@H](O)[C@H]3O)[C@H]2OC(=O)/C=C/c2ccc(O)c(O)c2)[C@H](O)[C@H](O)[C@H]1O
not listed: [6]
inactive: all other assays above

O=C(O)c1c(Cl)cccc1Cl
not listed: [13]
inactive: all other assays above

O=C(O)/C=C/C(=O)O
not listed: [7] | [13]
inactive: all other assays above

N#CC1(O)CCCCC1
not listed: [14]
inactive: all other assays above

CC(C)C=O
not listed: [8] | [14]
inactive: all other assays above

CC(O)CC(C)O (stereo not drawn)
not listed: [17]
inactive: all other assays above

CC(=O)OC(C)=O
not listed: [8] | [17]
inactive: all other assays above

c1ccc2n[nH]nc2c1
inactive: all assays above

Cc1ccccc1Br
not listed: [9]
inactive: all other assays above

CC(=O)CCc1ccccc1
not listed: [8]
inactive: all other assays above

O=C1OC(=O)c2c(Cl)c(Cl)c(Cl)c(Cl)c21
not listed: [8]
inactive: all other assays above

O=Cc1ccccc1Cl
not listed: [17]
inactive: all other assays above

C1CCCC1
not listed: [8]
inactive: all other assays above

C=CC(=O)OCCCC
not listed: [14] | [17]
inactive: all other assays above

c1ccc(Oc2ccccc2)cc1
not listed: [7] | [8] | [9] | [17]
inactive: all other assays above

CC(C)Cc1nccs1
not listed: [9]
inactive: all other assays above

CCC1CO1 (stereo not drawn)
not listed: [14]
inactive: all other assays above
